According to PubChem BioAssay (NCI):
Where “and” joins values, the source holds several entries; their conditions need not be identical. Identical values can stand only once. Compounds without any hit were thinned out: in the full panel of roughly 83,000, 20% have a hit.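 Step 1: grow cells in 96-well plates. Step 2: add test compound at a single concentration. Step 3: incubate 48 h. Step 4: record percent growth.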 Calls of active or inactive are those of the source. How the source made its calls: active means growth percent below 10; inactive means the rest.

Columns and labels:
Assay in all cases: NCI-60 one-dose screen, 48 h (100 = growth as untreated, 0 = no growth, -100 = all killed)
Settings in all cases: 10 µM unless noted
DU-145 prostate = tested on: DU-145 prostate
K-562 leukemia = tested on: K-562 leukemia
MALME-3M melanoma = tested on: MALME-3M melanoma
MDA-MB-231 breast = tested on: MDA-MB-231 breast
RXF 393 renal = tested on: RXF 393 renal
SF-268 CNS = tested on: SF-268 CNS
SF-295 CNS = tested on: SF-295 CNS
SF-539 CNS = tested on: SF-539 CNS
UACC-257 melanoma = tested on: UACC-257 melanoma
M14 melanoma = tested on: M14 melanoma

| SMILES | growth (DU-145 prostate) | growth (K-562 leukemia) | growth (MALME-3M melanoma) | growth (MDA-MB-231 breast) | growth (RXF 393 renal) | growth (SF-268 CNS) | growth (SF-295 CNS) | growth (SF-539 CNS) | growth (UACC-257 melanoma) | growth (M14 melanoma) |
| --- | --- | --- | --- | --- | --- | --- | --- | --- | --- | --- |
| N=C(N)c1ccc(-c2ccc(-c3ccc(F)cc3)s2)nc1 | 81.5% (inactive) | 0.099% (active) | 89.5% (inactive) | 57.1% (inactive) | 80.1% (inactive) | 87.6% (inactive) | 79.5% (inactive) | 79.6% (inactive) | 93% (inactive) | 76.1% (inactive) |
| O=C(N/N=C/c1ccc(O)cc1O)c1cccc(Nc2ccnc(C(F)(F)F)c2)c1 | 17.7% (inactive) | 21.6% (inactive) | 2.77% (active) | 41.3% (inactive) | 44.9% (inactive) | 11.8% (inactive) | 20.4% (inactive) | 8.62% (active) | 36.3% (inactive) | -1.76% (active) |
| COc1c(F)cc(-n2c(C(=O)N3CC(F)C3)cc3cccnc32)cc1F | 106% (inactive) | 95.5% (inactive) | 121% (inactive) | 96.5% (inactive) | 107% (inactive) | 94.9% (inactive) | 102% (inactive) | 98% (inactive) | 102% (inactive) | 119% (inactive) |
| COc1cccc(NC(=O)c2sc3nc(C)c(C(O)c4ccccc4)cc3c2N)c1 (stereo not given) | 13.4% (inactive) | 6.52% (active) | 63.2% (inactive) | 9.72% (active) | 26.9% (inactive) | 38.5% (inactive) | 19.2% (inactive) | -5.58% (active) | 71.4% (inactive) | 13.9% (inactive) |
| C=CCNC(=O)Cc1c(-c2ccc(OC)cc2)oc2c(OC)c3c(c(OC)c12)OCO3 | 104% (inactive) | 102% (inactive) | 106% (inactive) | 91.1% (inactive) | 90.8% (inactive) | 96.2% (inactive) | 106% (inactive) | 103% (inactive) | 105% (inactive) | 101% (inactive) |
| CN1C(=O)/C(=C/c2ccc(C(=O)Nc3ncc(Cc4ccccc4Cl)s3)cc2)SC1=S | 73% (inactive) | 71.8% (inactive) | 62.2% (inactive) | 56.7% (inactive) | 69.1% (inactive) | 80.9% (inactive) | 58.4% (inactive) | 77% (inactive) | 89.3% (inactive) | 42.1% (inactive) |
| COc1ccc(/C=C/C(=O)c2cc3c(N)c(C(=O)Nc4ccccc4Cl)sc3nc2C)cc1 | 46.3% (inactive) | 38.9% (inactive) | 21% (inactive) | 33.8% (inactive) | -3.54% (active) | 53.3% (inactive) | 48.5% (inactive) | 36.2% (inactive) | 63.8% (inactive) | 12.1% (inactive) |
| Cc1c(O)c(O)cc2c3c(oc12)CC(c1ccc2c(c1)OCO2)CC3=O (stereo not given) | 97.7% (inactive) | 82.1% (inactive) | 105% (inactive) | 76.9% (inactive) | 115% (inactive) | 83.3% (inactive) | 106% (inactive) | 81.8% (inactive) | 94.7% (inactive) | 84% (inactive) |
| O=S(=O)(Nc1cc(Sc2cccc3cccnc23)c(O)c2ccccc12)c1ccc(F)cc1 | -25.4% (active) | -20.1% (active) | -14% (active) | 19.6% (inactive) | -5.08% (active) | 8.15% (active) | 22.1% (inactive) | -15.6% (active) | -24.8% (active) | -42.8% (active) |
| O=C(NCc1ccc(Cn2c(=O)sn(-c3ccc(Cl)cc3)c2=O)cc1)OCc1ccc2c(Cl)cc(Cl)c(O)c2n1 | 44.8% (inactive) | 29.8% (inactive) | 78.3% (inactive) | 72% (inactive) | 25.8% (inactive) | 54.6% (inactive) | 18.2% (inactive) | 42.5% (inactive) | 78.1% (inactive) | 50.5% (inactive) |
| COc1ccc(C(=O)c2ccc(OC)c(OC)c2OC)cc1 | 25.9% (inactive) and 6.1% (active) | 29.3% (inactive) and 14.6% (inactive) | 51.5% (inactive) and 23.2% (inactive) | 59.2% (inactive) and 48.2% (inactive) | 9.82% (active) and 15.4% (inactive) | 49.3% (inactive) and 42.7% (inactive) | 13.2% (inactive) and -15.2% (active) | 9.19% (active) and -30.5% (active) | 48.6% (inactive) and 61% (inactive) | 24.5% (inactive) and 16.9% (inactive) |
| CN(Cc1ccccc1)c1nc(Cl)c(C2CC(c3ccc4c(c3)OCO4)=NN2c2cc(Cl)cc(Cl)c2)s1 (stereo not given) | 101% (inactive) | 90.2% (inactive) | 95% (inactive) | 101% (inactive) | 109% (inactive) | 94.8% (inactive) | 93.8% (inactive) | 103% (inactive) | 106% (inactive) | 99.5% (inactive) |
| CCOC(=O)c1nc2c3ccccc3cnn2c1C(=O)c1ccc(OC)cc1 | 105% (inactive) | 96.9% (inactive) | 102% (inactive) | 81.7% (inactive) | 106% (inactive) | 103% (inactive) | 98.7% (inactive) | 97.7% (inactive) | 95.4% (inactive) | 101% (inactive) |
| COc1ccc(-c2ccccc2)cc1-c1c(Nc2cc(Cl)cc(Cl)c2O)c(=O)c1=O | 20.5% (inactive) | 13.5% (inactive) | -19.4% (active) | 15% (inactive) | -13% (active) | 18.3% (inactive) | -6.58% (active) | 12.7% (inactive) | 2.86% (active) | 24.6% (inactive) |
| N#CSc1c[nH]c2ccc(/C=C/C(=O)/C=C(/C=C/c3ccc4[nH]cc(SC#N)c4c3)OB(F)F)cc12 | 1.62% (active) | -27.2% (active) | -32.6% (active) | -35.9% (active) | -64.4% (active) | 2.42% (active) | 35.7% (inactive) | -13.2% (active) | -29.8% (active) | -39.9% (active) |
| S=c1nc(CS)[nH]c2ccccc12 | 108% (inactive) | 104% (inactive) | 86.6% (inactive) | 82.8% (inactive) | 109% (inactive) | 92.4% (inactive) | 94.6% (inactive) | 94.7% (inactive) | 95.9% (inactive) | 98.2% (inactive) |

| SMILES | growth (DU-145 prostate) | growth (K-562 leukemia) | growth (MALME-3M melanoma) | growth (MDA-MB-231 breast) | growth (RXF 393 renal) | growth (SF-268 CNS) | growth (SF-295 CNS) | growth (SF-539 CNS) | growth (UACC-257 melanoma) | growth (M14 melanoma) |
| --- | --- | --- | --- | --- | --- | --- | --- | --- | --- | --- |
| FC(F)(F)Sc1ccc(/C=C/c2cc(/C=C/c3ccc(SC(F)(F)F)cc3)n(-c3ccccc3)n2)cc1 | 108% (inactive) | 91% (inactive) | 98.8% (inactive) | 89.5% (inactive) | 113% (inactive) | 91% (inactive) | 96.6% (inactive) | 98.1% (inactive) | 86.4% (inactive) | 95.2% (inactive) |
| CN1CCN(Cc2ccc(NC(=O)c3nc4ccc5[nH]ncc5c4c4c3CCCC4)cc2C(F)(F)F)CC1 | -73.1% (active) | -48.4% (active) | -75.7% (active) | -81.2% (active) | -97.1% (active) | -75.7% (active) | -67.7% (active) | -89.3% (active) | -80.3% (active) | -64.1% (active) |
| CCN(CC)CCCN1C(=O)c2c(c(C)c3c(oc4cc(OC)ccc43)c2C)C1=O | 112% (inactive) | -31.5% (active) | 85.3% (inactive) | 96% (inactive) | 73% (inactive) | 101% (inactive) | 100% (inactive) | 95.5% (inactive) | 114% (inactive) | 108% (inactive) |
| O=C(/C=C/c1cccs1)Nc1ncc(Cc2ccc(Cl)c(Cl)c2)s1 | 59.5% (inactive) | 35.2% (inactive) | 53.1% (inactive) | 82.9% (inactive) | 72.8% (inactive) | 67.9% (inactive) | 30.2% (inactive) | 65.1% (inactive) | 90.8% (inactive) | 29% (inactive) |
| OB(O)c1ccsc1-c1nc2ccc3[nH]ncc3c2c2c1CCCC2 | 47.3% (inactive) | 55.9% (inactive) | 77.9% (inactive) | 70.3% (inactive) | 19.2% (inactive) | 58.9% (inactive) | 69.6% (inactive) | 45.2% (inactive) | 85.5% (inactive) | 41.4% (inactive) |
| CCNC(=O)Nc1ncccc1OCc1ccc(F)cc1 | 97.8% (inactive) | 99.6% (inactive) | 106% (inactive) | 115% (inactive) | 125% (inactive) | 94.3% (inactive) | 97.8% (inactive) | 102% (inactive) | 102% (inactive) | 109% (inactive) |
| Cc1ccc(C(=O)N(CCCN)[C@@H](c2nc3cc(Cl)ccc3c(=O)n2Cc2ccccc2)C(C)C)cc1 | 1.24% (active) | -30.6% (active) | -79% (active) | -75.7% (active) | 6.94% (active) | -21.8% (active) | -60.4% (active) | -75.2% (active) | -56.6% (active) | -65.2% (active) |
| Brc1ccc(/C=C(/C2=NCCN2)n2ccc3ccccc32)cc1 | 63.1% (inactive) | 45.7% (inactive) | 75.4% (inactive) | 58.9% (inactive) | 50.6% (inactive) | 77.7% (inactive) | 85.1% (inactive) | 88.8% (inactive) | 78.8% (inactive) | 65.1% (inactive) |
| O=C(c1cccc(Br)c1)N1CCN(c2ccnc3cc(Cl)ccc23)CC1 | 93.3% (inactive) | 68.1% (inactive) | 94.3% (inactive) | 91.7% (inactive) | 87% (inactive) | 91.5% (inactive) | 87% (inactive) | 96.9% (inactive) | 85.8% (inactive) | 98.6% (inactive) |
| CN1CCN(CCCN2c3ccccc3Sc3ccc(Cl)cc32)CC1 | 91% (inactive) and 104% (inactive) | 42.3% (inactive) and 39.7% (inactive) | 91.6% (inactive) | 70.7% (inactive) and 55.1% (inactive) | 47% (inactive) and 63% (inactive) | 82.3% (inactive) and 88.2% (inactive) | 85.7% (inactive) and 82.5% (inactive) | 85.1% (inactive) | -34.7% (active) and 53.2% (inactive) | -53.2% (active) and 63.3% (inactive) |
| Cc1cccc(Cc2cnc(NC(=O)CCCOc3ccc(Cl)cc3)s2)c1 | 24.2% (inactive) | 25.8% (inactive) | 32.5% (inactive) | 42.4% (inactive) | 4.99% (active) | 50.2% (inactive) | 12.6% (inactive) | 8.78% (active) | 23% (inactive) | -1.79% (active) |
| CCOC(=O)C1=C(C)NC(=O)NC1c1c(Cl)n(-c2ccccc2)c2ccccc12 (stereo not given) | 85.7% (inactive) | 43.4% (inactive) | 86.2% (inactive) | 81.5% (inactive) | 55.6% (inactive) | 86.7% (inactive) | 85.5% (inactive) | 87.9% (inactive) | 88.3% (inactive) | 86.5% (inactive) |
| Cc1cc(N2CCCCC2)nc(NCc2cc(Nc3ccnc4cc(Cl)ccc34)ccc2F)n1 | -1.6% (active) | -31.4% (active) | -75% (active) | -73.3% (active) | -66.2% (active) | -17.2% (active) | -84.5% (active) | -77.7% (active) | -64.4% (active) | -67.8% (active) |
| CN1CCN(C(=O)OCc2nc3c(N4CCOCC4)nc(Cl)nc3n2C)CC1 | 1.69% (active) | -11% (active) | -65.3% (active) | -77.5% (active) | -94.9% (active) | 1.11% (active) | 73.4% (inactive) | -99% (active) | -64.7% (active) | -77.4% (active) |
| O=C1C=CC(=O)N1c1ccc2ccccc2c1 | 94.4% (inactive) and 99.5% (inactive) | 47% (inactive) and 35.5% (inactive) | 69.4% (inactive) and 30.9% (inactive) | 111% (inactive) and 96.5% (inactive) | 83.3% (inactive) and 102% (inactive) | 100% (inactive) and 105% (inactive) | 112% (inactive) and 99% (inactive) | 108% (inactive) and 93.6% (inactive) | 92.5% (inactive) and 91.1% (inactive) | 91.1% (inactive) and 103% (inactive) |
| CCCCCCNC(=O)Oc1ccc(/C(=C(/CC)Cc2ccccc2)c2ccc(OCCCN(C)C)cc2)cc1 | 89.4% (inactive) | 7.11% (active) | 83.3% (inactive) | 67.5% (inactive) | 80.3% (inactive) | 80.8% (inactive) | 116% (inactive) | 99.1% (inactive) | 80.8% (inactive) | 85.2% (inactive) |
